Test results: PubChem BioAssay (EPA / NIEHS)
“And” between values parts separate entries of the source, which are not always exact repeats. Equal entries are not always repeated. Records with an inconclusive call do not appear. Where a structure was tested more than once in an assay, its records may differ in their call. The source made the active and inactive calls. The calls were made as follows, unless noted: active = hit-call score of the fitted dose curve at least 0.9, where 1 is the maximum; inactive = score below 0.9.

How the values were obtained:
[1] = target: human RAR-related Orphan Receptor beta (RORb), RORB (gene 6096) (UniProt Q92753); test: ATG_RORb_TRANS: Attagene TRANS-FACTORIAL HepG2 Assay for human RAR-related Orphan Receptor beta (RORb) (AID 2283010; active = hit-call score of the fitted dose curve at least 0.9, where 1 is the maximum)
How it was run: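 HepG2 cells transiently transfected with GAL4-UAS reporter units expressing chimeric NR-Gal4 protein; reporter mRNA measured 24 h after dosing by RT-PCR, 6-FAM labelling and capillary electrophoresis. Gain-of-signal fitted relative to DMSO baseline.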

[2] = target: Retinoic acid receptor RXR-alpha (Homo sapiens) (UniProt P19793); test: ATG_RXRa_TRANS: Attagene TRANS-FACTORIAL HepG2 Assay for human Retinoid X Receptor alpha (RXRa) (AID 2283012; active = hit-call score of the fitted dose curve at least 0.9, where 1 is the maximum)
How it was run: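 HepG2 cells transiently transfected with GAL4-UAS reporter units and chimeric RXRa-Gal4 protein, treated 24 h. Reporter mRNA measured by RT-PCR, fluorescent labelling, HpaI digestion and capillary electrophoresis. Induction fitted against DMSO.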

[3] = target: human Retinoid X Receptor beta (RXRb), RXRB (gene 6257) (UniProt P28702); test: ATG_RXRb_TRANS: Attagene TRANS-FACTORIAL HepG2 Assay for human Retinoid X Receptor beta (RXRb) (AID 2283013; active = hit-call score of the fitted dose curve at least 0.9, where 1 is the maximum)
How it was run: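 HepG2 cells were transiently transfected with multiplexed GAL4-UAS reporters and a chimeric RXRb-Gal4 construct, then exposed for 24 h. Reporter mRNA was quantified by RT-PCR, FAM labeling, HpaI digestion and capillary electrophoresis; gain of signal was scored against DMSO.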

[4] = read-out: E-selectin (Homo sapiens) (UniProt P16581); test: BSK_3C_Eselectin: BioMAP Diversity Plus: 3C Assay for Eselectin Biomarker Activity (AID 2283015); settings: primary human endothelial cells (HUVEC); actives raise or lower the signal
How it was run: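 E-selectin ELISA readout, fitted bidirectionally relative to DMSO, taken 24 h post-dosing in HUVEC cultures of the 3C system. Overt cytotoxicity tracked with sulforhodamine B staining of parallel wells.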

[5] = read-out: Monocyte Chemoattractant Protein-1 (MCP1), CCL2 (gene 6347); test: BSK_3C_MCP1: BioMAP Diversity Plus: 3C Assay for Monocyte Chemoattractant Protein-1 (MCP1) Biomarker Activity (AID 2283017); settings: primary human endothelial cells (HUVEC); actives raise or lower the signal
How it was run: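 MCP-1 was measured by ELISA 24 h after dosing in primary HUVEC 3C cultures and fitted in both directions relative to DMSO; cytotoxicity was checked by SRB total-protein staining in parallel wells.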

[6] = read-out: Monocyte Chemoattractant Protein-1 (MCP1), CCL2 (gene 6347); test: BSK_4H_MCP1: BioMAP Diversity Plus: 4H Assay for Monocyte Chemoattractant Protein-1 (MCP1) Biomarker Activity (AID 2283018); settings: primary human endothelial cells (HUVEC); actives raise or lower the signal
How it was run: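 Human umbilical vein endothelial cells (4H system) exposed to chemicals for 24 h in 96-well format. MCP-1 measured by ELISA; bidirectional fitting against DMSO, with SRB total-protein staining in parallel cultures for cytotoxicity.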

[7] = read-out: Human Leukocyte Antigen - DR isotype (HLADR), HLA-DRA (gene 3122); test: BSK_3C_HLADR: BioMAP Diversity Plus: 3C Assay for Human Leukocyte Antigen - DR isotype (HLADR) Biomarker Activity (AID 2283019); settings: primary human endothelial cells (HUVEC); actives raise or lower the signal
How it was run: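 Bidirectional fitting against DMSO was applied to the HLA-DR ELISA signal from human umbilical vein endothelial cells, 24 h post-dose. Cytotoxicity came from parallel SRB total-protein staining; 3C proliferation was counted by SRB at 48 h.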

[8] = read-out: Interleukin-8 (IL8), CXCL8 (gene 3576); test: BSK_3C_IL8: BioMAP Diversity Plus: 3C Assay for Interleukin-8 (IL8) Biomarker Activity (AID 2283020); settings: primary human endothelial cells (HUVEC); actives raise or lower the signal
How it was run: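 Primary human umbilical vein endothelial cells were dosed for 24 h. IL-8 was quantified by ELISA and fitted bidirectionally against DMSO. Cytotoxicity was assessed in parallel cultures by SRB staining at 560 nm.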

[9] = read-out: Monokine induced gamma interferon (MIG), CXCL9 (gene 4283); test: BSK_3C_MIG: BioMAP Diversity Plus: 3C Assay for Monokine induced gamma interferon (MIG) Biomarker Activity (AID 2283021); settings: primary human endothelial cells (HUVEC); actives raise or lower the signal
How it was run: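 HUVEC primary endothelial cultures dosed with chemical; MIG quantified by ELISA at 24 h. Data fitted bidirectionally against DMSO control, with parallel SRB total-protein staining for cytotoxicity.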

[10] = BSK_3C_SRB: Viability Assessment in the BioMAP Diversity Plus: 3C Assay (AID 2283023); settings: primary human endothelial cells (HUVEC);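 also: fitted both ways against DMSO so a hit may be signal rise or drop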
How it was run: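 Cytotoxicity readout in parallel HUVEC 3C cultures: after 24 h compound exposure, cells fixed with 10% TCA, stained with 0.1% SRB and read at 560 nm. Gain or loss relative to DMSO fitted.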

[11] = read-out: Matrix Metallopeptidase 1 (MMP1), MMP1 (gene 4312); test: BSK_BE3C_MMP1: BioMAP Diversity Plus: BE3C Assay for Matrix Metallopeptidase 1 (MMP1) Biomarker Activity (AID 2283024); settings: primary human bronchial epithelial cells; actives raise or lower the signal
How it was run: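 Human primary bronchial epithelial cells (BE3C system) dosed for 24 h; MMP-1 quantified by ELISA. Bidirectional fit against DMSO; cytotoxicity tracked in parallel cultures by SRB total-protein staining.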

[12] = read-out: Pselectin, SELP (gene 6403); test: BSK_4H_Pselectin: BioMAP Diversity Plus: 4H Assay for Pselectin Biomarker Activity (AID 2283026); settings: primary human endothelial cells (HUVEC); actives raise or lower the signal
How it was run: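 Primary human umbilical vein endothelial cells were treated 24 h, and cell-surface P-selectin was then quantified by ELISA. Bidirectional fit versus DMSO; cytotoxicity checked in parallel cultures by SRB total-protein staining.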

[13] = BSK_4H_SRB: Viability Assessment in the BioMAP Diversity Plus: 4H Assay (AID 2283027); settings: primary human endothelial cells (HUVEC);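 also: cells exposed to compound for 24 h before staining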
How it was run: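 Human umbilical vein endothelial cells, 24 h after chemical dosing; total protein measured by 0.1% sulforhodamine B staining after 10% TCA fixation, read at 560 nm. Bidirectional fitting against DMSO.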

[14] = BSK_BE3C_SRB: Viability Assessment in the BioMAP Diversity Plus: BE3C Assay (AID 2283028); settings: primary human bronchial epithelial cells
How it was run: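 Cytotoxicity read-out: SRB (0.1%) staining of TCA-fixed (10%) human lung bronchial epithelial cells, absorbance 560 nm, 24 h post-dosing. Curves fitted both directions relative to DMSO.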

[15] = read-out: Thrombomodulin, THBD (gene 7056); test: BSK_3C_Thrombomodulin: BioMAP Diversity Plus: 3C Assay for Thrombomodulin Biomarker Activity (AID 2283029); settings: primary human endothelial cells (HUVEC); actives raise or lower the signal
How it was run: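 Human umbilical vein endothelial cells were exposed to chemicals for 24 h; cell-surface thrombomodulin quantified by ELISA, with bidirectional fitting against DMSO baseline.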

[16] = target: human Thyroid Receptor alpha (THRa1), THRA (gene 7067) (UniProt P10827); test: ATG_THRa1_TRANS: Attagene TRANS-FACTORIAL HepG2 Assay for human Thyroid Receptor alpha (THRa1) (AID 2283014; active = hit-call score of the fitted dose curve at least 0.9, where 1 is the maximum)
How it was run: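 Transcripts from GAL4-UAS-driven reporters, measured after 24 h compound exposure by RT-PCR plus capillary electrophoresis of 6-FAM-labeled fragments, were fitted for gain of signal relative to DMSO. Cells: transiently transfected HepG2 expressing NR-Gal4 chimeras.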

[17] = read-out: Interleukin-1 alpha (IL1a), IL1A (gene 3552); test: BSK_BE3C_IL1a: BioMAP Diversity Plus: BE3C Assay for Interleukin-1 alpha (IL1a) Biomarker Activity (AID 2283016); settings: primary human bronchial epithelial cells; actives raise or lower the signal
How it was run: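 Human primary bronchial epithelial cells, 24 h chemical exposure; IL-1a quantified by ELISA, fitted bidirectionally against DMSO. Cytotoxicity assessed in parallel by SRB total-protein staining at the time of measurement.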

[18] = target: human RAR-related Orphan Receptor gamma (RORg), RORC (gene 6097) (UniProt P51449); test: ATG_RORg_TRANS: Attagene TRANS-FACTORIAL HepG2 Assay for human RAR-related Orphan Receptor gamma (RORg) (AID 2283011; active = hit-call score of the fitted dose curve at least 0.9, where 1 is the maximum)
How it was run: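 Reporter transcripts from a transfected RORg-GAL4 chimera in HepG2 cells were quantified 24 h after dosing by RT-PCR, 6-FAM labelling, HpaI digestion and capillary electrophoresis; increases over DMSO baseline were fitted.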

[19] = BSK_3C_Vis: BioMAP Diversity Plus: 3C Assay for Morphology Visualization (AID 2283025); settings: primary human endothelial cells (HUVEC);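 also: fitted both ways so gain or loss versus DMSO counts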
How it was run: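 Human umbilical vein endothelial cell morphology was inspected by light microscopy 24 h after chemical dosing; scored bidirectionally relative to DMSO.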

Measured: AC50

Sequence of Retinoic acid receptor RXR-alpha (Homo sapiens) (P19793 whole entry, looked up, the tested form may be a part): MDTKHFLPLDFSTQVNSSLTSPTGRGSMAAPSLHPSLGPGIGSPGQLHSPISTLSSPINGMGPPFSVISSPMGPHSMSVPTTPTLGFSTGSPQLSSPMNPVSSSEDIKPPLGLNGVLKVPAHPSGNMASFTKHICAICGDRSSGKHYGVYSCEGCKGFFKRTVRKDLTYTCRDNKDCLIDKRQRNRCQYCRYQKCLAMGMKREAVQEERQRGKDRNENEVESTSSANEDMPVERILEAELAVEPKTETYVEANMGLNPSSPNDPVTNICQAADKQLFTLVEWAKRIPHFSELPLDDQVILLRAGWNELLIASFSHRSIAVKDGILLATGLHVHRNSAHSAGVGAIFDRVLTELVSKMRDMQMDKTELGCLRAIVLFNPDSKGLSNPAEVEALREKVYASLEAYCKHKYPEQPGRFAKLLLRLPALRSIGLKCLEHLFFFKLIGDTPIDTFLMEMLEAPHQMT
Sequence of human Retinoid X Receptor beta (RXRb), RXRB (gene 6257) (P28702 whole entry, looked up, the tested form may be a part): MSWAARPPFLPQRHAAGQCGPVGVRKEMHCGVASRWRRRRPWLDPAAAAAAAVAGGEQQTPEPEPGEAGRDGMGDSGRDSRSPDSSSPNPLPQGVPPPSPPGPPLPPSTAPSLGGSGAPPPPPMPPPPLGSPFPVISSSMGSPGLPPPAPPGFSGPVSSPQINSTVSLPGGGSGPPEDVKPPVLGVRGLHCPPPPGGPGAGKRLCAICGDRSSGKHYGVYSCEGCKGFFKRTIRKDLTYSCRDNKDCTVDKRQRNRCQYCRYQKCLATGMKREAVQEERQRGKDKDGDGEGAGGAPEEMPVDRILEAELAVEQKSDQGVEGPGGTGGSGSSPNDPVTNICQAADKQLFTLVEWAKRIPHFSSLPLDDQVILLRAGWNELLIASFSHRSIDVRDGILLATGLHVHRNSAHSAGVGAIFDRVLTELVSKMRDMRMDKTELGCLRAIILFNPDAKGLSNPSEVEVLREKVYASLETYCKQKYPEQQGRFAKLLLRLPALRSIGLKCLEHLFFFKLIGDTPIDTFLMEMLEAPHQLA
Sequence of human RAR-related Orphan Receptor beta (RORb), RORB (gene 6096) (Q92753 whole entry, looked up, the tested form may be a part): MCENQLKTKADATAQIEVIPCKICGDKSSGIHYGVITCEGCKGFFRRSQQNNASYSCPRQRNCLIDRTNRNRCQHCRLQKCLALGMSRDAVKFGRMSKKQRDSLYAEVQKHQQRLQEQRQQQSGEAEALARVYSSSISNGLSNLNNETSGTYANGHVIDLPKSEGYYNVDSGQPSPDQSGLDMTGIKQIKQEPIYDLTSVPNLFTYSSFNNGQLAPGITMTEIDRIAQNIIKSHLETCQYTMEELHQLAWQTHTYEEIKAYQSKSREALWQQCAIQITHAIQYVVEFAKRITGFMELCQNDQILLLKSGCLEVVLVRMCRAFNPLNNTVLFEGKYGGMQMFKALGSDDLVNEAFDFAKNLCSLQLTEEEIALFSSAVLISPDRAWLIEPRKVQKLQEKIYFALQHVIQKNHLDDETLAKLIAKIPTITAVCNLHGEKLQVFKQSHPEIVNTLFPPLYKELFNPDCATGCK
Sequence of E-selectin (Homo sapiens) (P16581 whole entry, looked up): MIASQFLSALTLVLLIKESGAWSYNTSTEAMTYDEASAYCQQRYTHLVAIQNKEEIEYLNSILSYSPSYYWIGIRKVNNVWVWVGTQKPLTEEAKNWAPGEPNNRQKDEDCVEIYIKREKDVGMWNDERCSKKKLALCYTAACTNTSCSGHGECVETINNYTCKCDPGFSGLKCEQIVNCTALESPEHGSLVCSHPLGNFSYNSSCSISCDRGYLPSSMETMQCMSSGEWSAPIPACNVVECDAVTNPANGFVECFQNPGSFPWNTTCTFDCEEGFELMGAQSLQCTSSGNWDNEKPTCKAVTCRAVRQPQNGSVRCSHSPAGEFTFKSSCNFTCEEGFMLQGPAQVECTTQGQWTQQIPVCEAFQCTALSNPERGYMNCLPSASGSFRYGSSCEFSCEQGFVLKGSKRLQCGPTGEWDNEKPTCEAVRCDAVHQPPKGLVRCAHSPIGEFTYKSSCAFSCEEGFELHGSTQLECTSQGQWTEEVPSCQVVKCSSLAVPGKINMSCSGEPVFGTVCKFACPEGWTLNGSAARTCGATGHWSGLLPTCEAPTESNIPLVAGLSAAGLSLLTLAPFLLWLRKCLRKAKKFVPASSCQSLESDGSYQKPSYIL
Sequence of human Thyroid Receptor alpha (THRa1), THRA (gene 7067) (P10827 whole entry, looked up, the tested form may be a part): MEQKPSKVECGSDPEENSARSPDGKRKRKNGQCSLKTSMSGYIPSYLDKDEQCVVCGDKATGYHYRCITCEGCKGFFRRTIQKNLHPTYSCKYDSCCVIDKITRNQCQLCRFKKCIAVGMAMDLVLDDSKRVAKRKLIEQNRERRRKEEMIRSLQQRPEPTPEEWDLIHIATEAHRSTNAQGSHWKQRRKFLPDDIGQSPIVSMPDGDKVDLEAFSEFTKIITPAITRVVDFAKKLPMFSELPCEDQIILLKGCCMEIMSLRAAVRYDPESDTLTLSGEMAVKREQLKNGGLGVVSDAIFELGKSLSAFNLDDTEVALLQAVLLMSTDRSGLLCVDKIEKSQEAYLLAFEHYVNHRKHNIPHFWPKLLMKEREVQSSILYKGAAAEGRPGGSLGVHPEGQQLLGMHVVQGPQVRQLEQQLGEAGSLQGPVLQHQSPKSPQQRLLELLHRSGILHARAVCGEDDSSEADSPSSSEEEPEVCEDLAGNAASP
Sequence of human RAR-related Orphan Receptor gamma (RORg), RORC (gene 6097) (P51449 whole entry, looked up, the tested form may be a part): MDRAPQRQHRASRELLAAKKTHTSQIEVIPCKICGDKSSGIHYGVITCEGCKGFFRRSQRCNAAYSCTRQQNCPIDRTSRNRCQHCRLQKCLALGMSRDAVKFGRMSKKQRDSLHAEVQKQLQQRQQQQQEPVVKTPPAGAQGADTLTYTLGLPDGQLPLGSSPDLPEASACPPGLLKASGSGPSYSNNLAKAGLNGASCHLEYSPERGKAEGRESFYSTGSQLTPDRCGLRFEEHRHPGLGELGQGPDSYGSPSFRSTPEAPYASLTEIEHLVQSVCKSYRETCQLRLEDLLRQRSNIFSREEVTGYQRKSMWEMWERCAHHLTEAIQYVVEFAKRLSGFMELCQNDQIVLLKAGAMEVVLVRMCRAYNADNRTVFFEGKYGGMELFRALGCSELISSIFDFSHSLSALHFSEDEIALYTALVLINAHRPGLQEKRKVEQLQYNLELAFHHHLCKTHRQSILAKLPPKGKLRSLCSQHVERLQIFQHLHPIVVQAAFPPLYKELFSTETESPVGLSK

FC(F)(F)C(F)(F)C(F)(F)C(F)(F)CCI
inactive: [1] | [2] | [4] | [5] | [6] | [7] | [8] | [9] | [10] | [11] | [12] | [13] | [14] | [15]
active: [3] 123 µM | [11] 30 µM

O=C(O)C(F)(F)C(F)(F)F
active: [5] 23 µM
inactive: [1] | [2] | [16] | [4] | [17] | [5] | [6] | [7] | [8] | [9] | [10] | [11] | [12] | [13] | [15]

C=CC/C=C/C/C=C/C/C=C/C
active: [3] 100 µM
not listed: [1] | [14] | [17]
inactive: all other assays above

O=C(O)C=C(C(F)(F)F)C(F)(F)F
active: [4] 15.3 µM and 5.95 µM | [7] 30 µM and 47.7 µM | [12] 22.4 µM and 21.1 µM
not listed: [1] | [17] | [19]
inactive: all other assays above

FC(F)(F)C(F)(F)C(F)(F)C(F)(F)C(F)(F)C(F)(F)CCS
not listed: [1] | [3] | [5] | [14] | [17] | [19]
inactive: all other assays above

CC/C=C\CCOC(C)=O
inactive: [18]

FC(F)(F)C(F)(F)C(F)(F)C(F)(F)C(F)(F)C(F)(F)C(F)(F)C(F)(F)F
not listed: [3] | [17] | [18] | [19]
inactive: all other assays above

Nc1ccc(Oc2cccc(Oc3ccc(N)cc3)c2)cc1
inactive: [18]
